Results: the supplement of paper PMC12350171
Counter-ions that a name gives are not always drawn. A number with no mark means an inactive call.

Key:
Settings in all cases: 20 µM
[1] = tested on: Salmonella enterica typhimurium; test: growth AUC normalised to DMSO control (fraction of control); higher = less growth inhibition, active = hit call of the paper
Summary of the method: (§1)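 After two anaerobic passages, pathogens were added at a starting OD578 of 0.01 to pre-reduced mGAM plates holding compound at 20 μM with 1% DMSO; hemin and NAD were supplemented for Haemophilus parainfluenzae. Sealed with breathable membranes, plates were read at OD578 hourly for 24 h, in three biological replicates. The trapezoidal rule, applied up to the exponential-to-stationary transition, gave the growth-curve AUC, which was normalised to DMSO controls on the same plate.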

Shigella flexneri = test: as above
Summary of the method: as §1

Vibrio cholerae = test: as above
Summary of the method: as §1

[2] = tested on: Yersinia pseudotuberculosis; test: as above
Summary of the method: as §1

P. vulgatus RND KO = test: growth AUC normalised to DMSO control (median) (fraction of control); higher = less growth inhibition, active = hit call of the paper
Summary of the method: (§2)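 For normalised area under the curve, growth curves were truncated at entry into stationary phase, integrated by the trapezoidal rule and divided against vehicle wells on the same plate. The curves came from strains passaged twice overnight without oxygen and then grown in mGAM in 96-well plates at a starting OD578 of 0.01. Each well held an approved-drug library compound at 20 μM with 1% DMSO, and OD578 was read hourly for 24 h in an anaerobic incubator. Values are medians of three biological replicates.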

P. vulgatus WT = test: as above
Summary of the method: as §2

[3] = tested on: S. enterica typhimurium WT; test: as above
Summary of the method: as §2

[4] = tested on: S. enterica typhimurium tolC KO; test: as above
Summary of the method: as §2
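For growth AUC normalised to DMSO control (median) in this document: active when median AUC fell below 0.1.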

Row | SMILES | growth AUC normalised to DMSO control [1] | growth AUC normalised to DMSO control (Shigella flexneri) | growth AUC normalised to DMSO control (Vibrio cholerae) | growth AUC normalised to DMSO control [2] | growth AUC normalised to DMSO control (P. vulgatus RND KO) | growth AUC normalised to DMSO control (P. vulgatus WT) | growth AUC normalised to DMSO control [3] | growth AUC normalised to DMSO control [4]
1 | Cc1c(N(C)CS(=O)(=O)O)c(=O)n(-c2ccccc2)n1C [Dipyrone sodium salt] | 1.02 | 1.03 | 1.09 | 1.02 | 0.999 | 0.996 | 1.01 | 0.999
2 | COc1cc(NC(C)CCCN)c2ncccc2c1 (configuration not stated) [Primaquine diphosphate] | 0.998 | 1.01 | 1.01 | 1.02 | 1.01 | 1.02 | 1.01 | 0.998
3 | COc1ccccc1O [Guaiacol] | 0.991 | 0.976 | 0.992 | 0.999 | 0.99 | 1 | 0.997 | 1
4 | CC(C)NCC(O)COc1ccc(CCOCC2CC2)cc1 (configuration not stated) [Betaxolol hydrochloride] | 0.998 | 0.988 | 1 | 1 | 1.01 | 1.01 | 1.01 | 1
5 | Clc1ccc(C(Cn2ccnc2)OCc2ccsc2Cl)c(Cl)c1 (configuration not stated) [Tioconazole] | 0.986 | 0.984 | 0.909 | 1.07 | 0.932 | 0.929 | 1 | 0.903
6 | CC(=O)O[C@H]1C[C@@]2(C)[C@@H](C[C@@H](O)[C@H]3[C@@]4(C)CC[C@@H](O)[C@@H](C)[C@@H]4CC[C@@]32C)/C1=C(\CCC=C(C)C)C(=O)O [Fusidic acid sodium salt] | 0.997 | 0.974 | 0.927 | 0.824 (active) | 0.0166 (active) | 0.0143 (active) | 0.989 | 0.0407 (active)
7 | COC(=O)CCc1ccc(OCC(O)CNC(C)C)cc1 (configuration not stated) [Esmolol hydrochloride] | 1.01 | 1.06 | 1.06 | 1 | 1.05 | 1.09 | 1 | 1.01
8 | O=c1oc2ccccc2c(O)c1Cc1c(O)c2ccccc2oc1=O [Dicumarol] | 0.986 | 1 | 0.891 | 1 | 0.877 | 0.945 | 1 | 0.891
9 | Cc1cccn2c(=O)c(-c3nnn[nH]3)cnc12 [Pemirolast potassium] | 0.968 | 0.946 | 0.921 | 0.964 | 0.998 | 1.01 | 0.993 | 0.995
10 | Cn1c(=O)c2c(ncn2CC2OCCO2)n(C)c1=O [Doxofylline] | 1 | 1.07 | 1.01 | 0.99 | 1.02 | 1.06 | 0.999 | 1
11 | C1N2CN3CN1CN(C2)C3 [Methenamine] | 1.02 | 1.02 | 1.05 | 1.03 | 1 | 1.03 | 1 | 0.991
12 | CN(C)C/C=C(/c1ccc(Br)cc1)c1cccnc1 [Zimelidine dihydrochloride monohydrate] | 0.996 | 0.999 | 1 | 1.03 | 1.04 | 1.04 | 1.02 | 0.983
13 | CNC[C@H](O)[C@@H](O)[C@H](O)[C@H](O)CO [Meglumine] | 1.02 | 1 | 1.04 | 0.984 | 1.01 | 1.04 | 1.01 | 1
14 | CN(C(=O)C(Cl)Cl)c1ccc(OC(=O)c2ccco2)cc1 [Diloxanide furoate] | 0.998 | 0.959 | 0.97 | 0.978 | 0.988 | 0.996 | 0.995 | 0.966
